Compound in this experiment: CN[C@@H]1C[C@H]2O[C@@](C)([C@@H]1OC)n1c3ccccc3c3c4c(c5c6ccccc6n2c5c31)C(=O)NC4 [staurosporine]
Briefly: log2 fold change of tryptic peptide abundance, ligand vs vehicle (limited proteolysis) (log2 ratio); higher = more trypsin-susceptible (destabilized). The following applies: ligand concentration: 20 uM; sample: mouse liver crude lysate; replicate design: treated separately.
Sequence of UniProt Q5SW19 (Q5SW19 whole entry): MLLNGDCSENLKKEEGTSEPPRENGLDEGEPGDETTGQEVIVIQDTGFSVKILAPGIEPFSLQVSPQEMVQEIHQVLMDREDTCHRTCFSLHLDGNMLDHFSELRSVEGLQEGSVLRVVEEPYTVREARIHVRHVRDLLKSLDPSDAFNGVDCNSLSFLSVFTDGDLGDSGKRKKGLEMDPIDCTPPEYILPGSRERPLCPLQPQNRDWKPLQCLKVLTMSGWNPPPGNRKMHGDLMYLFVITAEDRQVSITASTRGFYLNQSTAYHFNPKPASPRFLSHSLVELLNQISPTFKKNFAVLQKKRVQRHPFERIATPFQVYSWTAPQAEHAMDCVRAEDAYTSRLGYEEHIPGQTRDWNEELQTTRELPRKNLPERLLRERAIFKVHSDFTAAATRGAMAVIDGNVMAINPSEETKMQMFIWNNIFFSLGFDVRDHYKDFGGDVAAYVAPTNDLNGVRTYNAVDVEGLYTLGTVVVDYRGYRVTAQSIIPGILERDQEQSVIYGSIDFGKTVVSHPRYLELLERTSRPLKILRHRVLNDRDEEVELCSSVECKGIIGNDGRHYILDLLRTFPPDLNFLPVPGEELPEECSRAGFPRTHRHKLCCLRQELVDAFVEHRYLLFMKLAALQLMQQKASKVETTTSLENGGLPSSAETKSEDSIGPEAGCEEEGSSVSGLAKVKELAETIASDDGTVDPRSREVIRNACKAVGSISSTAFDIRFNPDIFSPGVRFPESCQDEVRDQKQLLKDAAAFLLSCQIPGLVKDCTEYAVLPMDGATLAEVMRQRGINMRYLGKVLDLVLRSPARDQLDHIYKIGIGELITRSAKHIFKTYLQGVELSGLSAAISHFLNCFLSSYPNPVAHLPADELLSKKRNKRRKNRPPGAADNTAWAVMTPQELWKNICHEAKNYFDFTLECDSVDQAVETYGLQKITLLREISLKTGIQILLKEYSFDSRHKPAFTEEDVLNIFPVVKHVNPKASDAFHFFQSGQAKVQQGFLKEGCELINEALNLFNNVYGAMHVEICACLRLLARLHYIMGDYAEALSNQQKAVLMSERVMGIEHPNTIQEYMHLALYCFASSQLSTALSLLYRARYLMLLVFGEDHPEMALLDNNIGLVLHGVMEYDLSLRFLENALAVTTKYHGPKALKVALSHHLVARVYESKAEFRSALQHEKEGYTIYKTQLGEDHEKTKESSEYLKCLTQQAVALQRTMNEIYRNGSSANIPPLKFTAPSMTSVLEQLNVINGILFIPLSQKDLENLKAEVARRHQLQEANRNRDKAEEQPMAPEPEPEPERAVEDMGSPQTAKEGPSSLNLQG
Sequence of UniProt Q9Z2W1 (Q9Z2W1 whole entry): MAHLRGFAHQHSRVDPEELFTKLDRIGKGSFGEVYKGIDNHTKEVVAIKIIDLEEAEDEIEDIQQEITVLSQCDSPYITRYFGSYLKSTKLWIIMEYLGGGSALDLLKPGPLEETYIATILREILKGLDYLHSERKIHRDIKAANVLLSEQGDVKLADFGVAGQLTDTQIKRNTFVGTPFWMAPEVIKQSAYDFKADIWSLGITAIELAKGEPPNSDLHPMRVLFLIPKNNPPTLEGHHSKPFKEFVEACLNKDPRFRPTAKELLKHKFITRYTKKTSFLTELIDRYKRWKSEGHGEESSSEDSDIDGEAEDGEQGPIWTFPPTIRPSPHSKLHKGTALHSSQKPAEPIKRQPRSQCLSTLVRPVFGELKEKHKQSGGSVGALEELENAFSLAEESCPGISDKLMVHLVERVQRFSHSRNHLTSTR
Sequence of UniProt Q80ZM8 (Q80ZM8 whole entry): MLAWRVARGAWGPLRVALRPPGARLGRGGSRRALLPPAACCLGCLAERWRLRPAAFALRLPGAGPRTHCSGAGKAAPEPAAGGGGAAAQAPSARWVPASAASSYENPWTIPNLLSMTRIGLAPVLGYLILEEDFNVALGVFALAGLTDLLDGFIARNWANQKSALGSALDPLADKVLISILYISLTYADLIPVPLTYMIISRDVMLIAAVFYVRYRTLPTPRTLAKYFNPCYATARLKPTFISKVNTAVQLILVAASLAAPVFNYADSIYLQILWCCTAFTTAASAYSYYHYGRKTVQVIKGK
Sequence of UniProt Q9WU79 (Q9WU79 whole entry): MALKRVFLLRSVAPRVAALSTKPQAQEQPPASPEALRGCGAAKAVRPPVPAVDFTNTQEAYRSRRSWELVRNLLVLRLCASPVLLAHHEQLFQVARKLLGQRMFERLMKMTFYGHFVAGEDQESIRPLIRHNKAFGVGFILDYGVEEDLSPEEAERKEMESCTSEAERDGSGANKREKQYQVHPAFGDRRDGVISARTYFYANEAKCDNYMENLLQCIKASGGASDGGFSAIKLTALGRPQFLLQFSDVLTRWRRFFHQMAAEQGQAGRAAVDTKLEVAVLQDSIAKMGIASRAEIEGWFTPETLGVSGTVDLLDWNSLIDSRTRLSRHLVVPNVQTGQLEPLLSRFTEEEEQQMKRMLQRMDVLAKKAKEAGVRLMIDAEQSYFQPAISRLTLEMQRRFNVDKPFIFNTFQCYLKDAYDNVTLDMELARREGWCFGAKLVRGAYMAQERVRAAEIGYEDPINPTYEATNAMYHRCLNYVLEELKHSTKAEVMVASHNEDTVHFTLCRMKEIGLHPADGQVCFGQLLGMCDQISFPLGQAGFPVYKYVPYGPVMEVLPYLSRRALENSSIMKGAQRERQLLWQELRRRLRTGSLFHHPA
Sequence of UniProt Q91YH5 (Q91YH5 whole entry): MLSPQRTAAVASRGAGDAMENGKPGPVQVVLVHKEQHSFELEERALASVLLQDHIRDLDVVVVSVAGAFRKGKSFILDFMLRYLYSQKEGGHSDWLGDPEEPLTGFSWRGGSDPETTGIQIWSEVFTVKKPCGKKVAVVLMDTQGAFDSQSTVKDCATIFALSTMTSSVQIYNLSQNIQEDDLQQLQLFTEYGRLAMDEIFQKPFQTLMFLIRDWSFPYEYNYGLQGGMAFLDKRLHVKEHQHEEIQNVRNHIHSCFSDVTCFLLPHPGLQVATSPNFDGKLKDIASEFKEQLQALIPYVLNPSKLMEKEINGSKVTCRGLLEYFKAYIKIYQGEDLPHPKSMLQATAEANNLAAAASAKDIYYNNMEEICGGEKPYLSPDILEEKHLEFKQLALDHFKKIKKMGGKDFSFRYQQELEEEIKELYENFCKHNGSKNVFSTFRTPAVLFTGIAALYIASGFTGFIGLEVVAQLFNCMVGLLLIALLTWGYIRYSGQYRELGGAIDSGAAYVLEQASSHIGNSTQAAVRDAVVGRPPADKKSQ
Sequence of UniProt Q8BYC6 (Q8BYC6 whole entry): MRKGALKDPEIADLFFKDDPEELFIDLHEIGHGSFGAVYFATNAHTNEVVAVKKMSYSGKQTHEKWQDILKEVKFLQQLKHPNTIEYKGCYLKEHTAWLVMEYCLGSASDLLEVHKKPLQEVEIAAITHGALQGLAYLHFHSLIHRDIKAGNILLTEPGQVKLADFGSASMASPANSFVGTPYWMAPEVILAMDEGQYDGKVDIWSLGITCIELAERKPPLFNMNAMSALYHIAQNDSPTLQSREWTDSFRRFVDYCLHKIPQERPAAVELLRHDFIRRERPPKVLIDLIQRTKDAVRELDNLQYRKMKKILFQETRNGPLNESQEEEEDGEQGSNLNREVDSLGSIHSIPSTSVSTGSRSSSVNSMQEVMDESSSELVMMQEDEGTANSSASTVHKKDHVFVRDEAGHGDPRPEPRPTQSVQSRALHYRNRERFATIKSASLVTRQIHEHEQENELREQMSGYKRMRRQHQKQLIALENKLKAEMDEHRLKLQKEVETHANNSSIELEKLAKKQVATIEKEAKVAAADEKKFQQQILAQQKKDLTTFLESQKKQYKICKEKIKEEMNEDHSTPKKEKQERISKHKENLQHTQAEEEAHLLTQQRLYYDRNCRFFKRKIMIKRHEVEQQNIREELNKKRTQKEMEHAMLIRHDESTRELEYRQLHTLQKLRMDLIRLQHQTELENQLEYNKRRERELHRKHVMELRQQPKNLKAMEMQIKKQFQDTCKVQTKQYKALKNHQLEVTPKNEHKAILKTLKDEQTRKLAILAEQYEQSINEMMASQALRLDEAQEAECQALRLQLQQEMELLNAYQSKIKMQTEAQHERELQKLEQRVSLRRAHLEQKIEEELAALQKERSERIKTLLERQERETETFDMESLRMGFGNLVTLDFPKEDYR
Sequence of UniProt Q62073 (Q62073 whole entry): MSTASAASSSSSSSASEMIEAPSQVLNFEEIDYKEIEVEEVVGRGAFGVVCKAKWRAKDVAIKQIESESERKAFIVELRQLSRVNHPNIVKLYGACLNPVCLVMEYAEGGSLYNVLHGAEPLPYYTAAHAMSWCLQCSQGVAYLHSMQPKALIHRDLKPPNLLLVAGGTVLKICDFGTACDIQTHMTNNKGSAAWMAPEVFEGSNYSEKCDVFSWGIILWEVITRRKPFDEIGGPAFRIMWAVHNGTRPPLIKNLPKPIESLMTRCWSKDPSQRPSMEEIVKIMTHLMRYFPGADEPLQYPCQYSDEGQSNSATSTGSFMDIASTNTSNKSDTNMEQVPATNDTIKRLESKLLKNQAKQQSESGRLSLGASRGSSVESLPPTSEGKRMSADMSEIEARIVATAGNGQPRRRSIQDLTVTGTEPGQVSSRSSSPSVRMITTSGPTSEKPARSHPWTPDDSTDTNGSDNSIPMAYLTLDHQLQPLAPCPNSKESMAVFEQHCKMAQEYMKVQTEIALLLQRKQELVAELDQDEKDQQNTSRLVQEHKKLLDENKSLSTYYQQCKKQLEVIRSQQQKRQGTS
Sequence of UniProt Q91XD8 (Q91XD8 whole entry): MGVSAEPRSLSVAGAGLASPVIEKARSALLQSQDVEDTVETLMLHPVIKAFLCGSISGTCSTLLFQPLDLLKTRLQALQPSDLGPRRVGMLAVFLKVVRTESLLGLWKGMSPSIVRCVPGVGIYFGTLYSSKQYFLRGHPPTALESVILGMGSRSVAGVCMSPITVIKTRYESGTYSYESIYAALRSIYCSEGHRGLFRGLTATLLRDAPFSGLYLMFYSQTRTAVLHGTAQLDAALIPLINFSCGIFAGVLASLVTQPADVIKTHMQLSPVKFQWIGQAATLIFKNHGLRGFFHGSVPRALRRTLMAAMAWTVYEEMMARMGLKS
For the target “UniProt Q5SW19 (peptide sequence: YLELLER, peptide start residue: 517)”, the log2 fold change is -0.493.

As to “UniProt Q91YH5 (peptide sequence: ALASVLLQDHIR, peptide start residue: 45)”, the log2 fold change was 0.309.

With “UniProt Q8K0D0 (peptide sequence: SKLTENLVALK, peptide start residue: 140)”, the log2 fold change was -2.51.

“UniProt Q921S7 (peptide sequence: HFVPWLAR, peptide start residue: 65)”: the log2 fold change was 0.415.

With “UniProt Q9Z2W1 (peptide sequence: GSFGEVYK, peptide start residue: 29)”, the log2 fold change is -2.09.

Turning to “UniProt P11798 (peptide sequence: DLKPENLLLASK, peptide start residue: 136)”, the log2 fold change was -3.02.

With “UniProt Q99N91 (peptide sequence: GNEYQPSNIK, peptide start residue: 50)”, the log2 fold change turned out to be 0.323.

For “UniProt Q62073 (peptide sequence: VNHPNIVK, peptide start residue: 84)”, the log2 fold change is -1.73.

Consider “UniProt Q80ZM8 (peptide sequence: YFNPCYATAR, peptide start residue: 227)”, for which the log2 fold change is 1.12.

Consider “UniProt Q91XD8 (peptide sequence: LQALQPSDLGPR, peptide start residue: 75)”, for which the log2 fold change was -0.916.

As to “UniProt Q9WU79 (peptide sequence: ASGGASDGGFSAIK, peptide start residue: 220)”, the log2 fold change is 0.201.

Consider “UniProt Q8BYC6 (peptide sequence: VLIDLIQR, peptide start residue: 285)”, for which the log2 fold change was -1.67.

For the origin of these results see the supplement of paper PMC12819154, “High-throughput peptide-centric local stability assay extends protein–ligand identification to membrane proteins, tissues and bacteria” (Nature Structural & Molecular Biology, 2025).
